Laboratory results as given in PubChem BioAssay (Tox21).
Results filed as inconclusive are left out. Calls of active or inactive are those of the source. Calls come from the whole dose curve.

Legend:
[1] = target: Acetylcholinesterase (Homo sapiens) (UniProt P22303); test: Acetylcholinesterase (AChE) small molecule antagonists: colormetric cell-based qHTS assay (AID 1347395); note: nearly all actives have a fitted effect of over 30% in size
How it was run: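 Homogeneous whole-cell format. SH-SY5Y cells seeded overnight, dosed with compound (30 min, 37 C, 5% CO2), then given DTNB/acetylthiocholine cocktail for 90 min at 37 C; colorimetric signal.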

[2] = target: Acetylcholinesterase (Homo sapiens) (UniProt P22303); test: Acetylcholinesterase (AChE) small molecule antagonists: enzyme-based qHTS assay (AID 1347397); settings: Potency: AChE enzyme activity inhibition; outcome: AChE enzyme activity inhibition; note: nearly all actives have a fitted effect of over 55% in size
How it was run: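 Colorimetric DTNB readout of acetylthiocholine hydrolysis, 10 min at room temperature, after 30 min room-temperature exposure of 50 mU/mL recombinant human enzyme to compound; DMSO vehicle control.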

[3] = target: Acetylcholinesterase (Homo sapiens) (UniProt P22303); test: Acetylcholinesterase (AChE) small molecule antagonists: fluorescence cell-based qHTS assay (AID 1347398); settings: Potency: AChE activity; outcome: AChE activity; note: nearly all actives have a fitted effect of over 50% in size
How it was run: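 Cellular AChE activity read as thiocholine from acetylthiocholine hydrolysis, detected by Thiolite Green fluorescence at 490/520 nm after 40 min at room temperature. Compounds were pre-incubated 30 min at 37 C on adherent SH-SY5Y cells.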

[4] = target: Acetylcholinesterase (Homo sapiens) (UniProt P22303); test: Acetylcholinesterase (AChE) small molecule antagonists: enzyme-based qHTS assay with human liver microsomes (AID 1347399); settings: Potency: qHTS inhibition; outcome: qHTS inhibition; note: nearly all actives have a fitted effect of over 60% in size
How it was run: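 Recombinant human AChE (50 mU/mL in the enzyme mix) and human liver microsomes (0.25 mg/mL final) were preincubated with compound and NADPH (0.25 mg/mL final) for 30 min at 37 C. Acetylthiocholine/DTNB was then added; thiocholine was read colorimetrically after 10 min at room temperature.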
% is set by controls: 0 for no effect and ±100 for the full control effect.

Sequence of Acetylcholinesterase (Homo sapiens) (P22303 whole entry, looked up): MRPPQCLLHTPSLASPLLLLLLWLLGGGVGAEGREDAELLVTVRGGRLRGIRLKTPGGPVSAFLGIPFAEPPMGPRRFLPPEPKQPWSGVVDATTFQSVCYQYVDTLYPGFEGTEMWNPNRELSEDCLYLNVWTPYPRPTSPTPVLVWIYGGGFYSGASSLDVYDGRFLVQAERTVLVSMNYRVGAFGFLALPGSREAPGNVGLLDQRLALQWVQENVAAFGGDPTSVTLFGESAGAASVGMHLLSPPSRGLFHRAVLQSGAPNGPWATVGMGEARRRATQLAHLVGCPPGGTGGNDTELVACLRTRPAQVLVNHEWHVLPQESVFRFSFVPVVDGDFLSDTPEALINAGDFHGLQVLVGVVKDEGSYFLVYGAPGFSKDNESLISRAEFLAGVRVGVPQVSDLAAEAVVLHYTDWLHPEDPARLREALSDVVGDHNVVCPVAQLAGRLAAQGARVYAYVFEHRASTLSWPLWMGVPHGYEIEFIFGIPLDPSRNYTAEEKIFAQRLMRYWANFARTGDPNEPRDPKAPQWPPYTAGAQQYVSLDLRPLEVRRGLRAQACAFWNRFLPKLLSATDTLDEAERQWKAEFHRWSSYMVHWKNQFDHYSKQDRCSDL

O=Cc1cccc(Br)c1
inactive: Potency [1] | Potency [2] | Potency [3] | Potency [4]

CN(C1CCCCC1)S(=O)(=O)c1ccccc1N
inactive: Potency [1] | Potency [2] | Potency [3] | Potency [4]

CC(=O)Nc1ccc(S(N)(=O)=O)cc1
inactive: Potency [1] | Potency [2] | Potency [3] | Potency [4]

CC(=O)OCCC(C)CC(C)(C)C (stereo not given)
inactive: Potency [1] | Potency [2] | Potency [3] | Potency [4]

CC(=O)OCC1=C(C(=O)O)N2C(=O)[C@@H](NC(=O)CSc3ccncc3)[C@H]2SC1
inactive: Potency [1] | Potency [2] | Potency [3] | Potency [4]

C1=CCC2CC=CC2C1 (stereo not given)
inactive: Potency [1] | Potency [2] | Potency [3] | Potency [4]

O=C(O)c1c2ccccc2cc2ccccc12
inactive: Potency [1] | Potency [2] | Potency [3] | Potency [4]

Cc1ccc(-c2ccccc2)cc1
inactive: Potency [1] | Potency [2] | Potency [3] | Potency [4]

O=C1OC(OC(=O)c2cccnc2Nc2cccc(C(F)(F)F)c2)c2ccccc21 (stereo not given)
inactive: Potency [1] | Potency [2] | Potency [3] | Potency [4]

OCCCO
inactive: Potency [1] | Potency [2] | Potency [3] | Potency [4]

O=C(c1ccco1)N1CCNCC1
inactive: Potency [1] | Potency [2] | Potency [3] | Potency [4]

Cn1cc(C(=O)[C@@H]2CCc3nc[nH]c3C2)c2ccccc21
inactive: Potency [1] | Potency [2] | Potency [3] | Potency [4]

CC(C)(C)OC(=O)c1ccccc1C(=O)O
inactive: Potency [1] | Potency [2] | Potency [3] | Potency [4]

CC(=O)C1CCCCC1=O (stereo not given)
inactive: Potency [1] | Potency [2] | Potency [3] | Potency [4]

COC(/C=C(\C)CCC=C(C)C)OC
inactive: Potency [1] | Potency [2] | Potency [3] | Potency [4]

COC(=O)c1cc(Cl)cc(Cl)c1
inactive: Potency [1] | Potency [2] | Potency [3] | Potency [4]

CCOc1ccc(O)cc1
inactive: Potency [1] | Potency [2] | Potency [3] | Potency [4]

CCCCCCCCCCCCOC(C)=O
inactive: Potency [1] | Potency [2] | Potency [3] | Potency [4]

CC[C@@]1(c2ccccc2)NC(=O)N(C)C1=O
inactive: Potency [1] | Potency [2] | Potency [3] | Potency [4]

CC(=O)C=O
inactive: Potency [1] | Potency [2] | Potency [3] | Potency [4]

CC(=O)OC1CCCCC1C(C)(C)C (stereo not given)
inactive: Potency [1] | Potency [2] | Potency [3] | Potency [4]

O=C(O)c1cccc(-c2noc(-c3ccccc3F)n2)c1
inactive: Potency [1] | Potency [2] | Potency [3] | Potency [4]

CC(C)(O)c1ccc(C(C)(C)O)cc1
inactive: Potency [1] | Potency [2] | Potency [3] | Potency [4]

Cc1ccc(C=O)s1
inactive: Potency [1] | Potency [2] | Potency [3] | Potency [4]

CC(=O)c1ccccc1N
inactive: Potency [1] | Potency [2] | Potency [3] | Potency [4]

CCc1cc(C2=C(C(=O)O)N(c3ccccc3C(F)(F)F)S(=O)(=O)c3ccccc32)cc2c1OCO2
inactive: Potency [1] | Potency [2] | Potency [3] | Potency [4]

c1ccc(-c2nn[nH]n2)cc1
inactive: Potency [1] | Potency [2] | Potency [3] | Potency [4]

CC1CCc2nccnc21 (stereo not given)
inactive: Potency [1] | Potency [2] | Potency [3] | Potency [4]

C=CC(C)(CCC=C(C)C)OC(=O)CC (stereo not given)
inactive: Potency [1] | Potency [2] | Potency [3] | Potency [4]

[O]=[Mo](=[O])=[O]
inactive: activity, negative = inhibition [1] 2.74% [at 23.6 µM] | activity change, negative = inhibition [2] 0.153% [at 23.6 µM] | activity change, negative = inhibition [3] 0.826% [at 23.8 µM] | activity change, negative = inhibition [4] 0.081% [at 23.6 µM]

O=C(OCC(COC(=O)c1ccccc1)(COC(=O)c1ccccc1)COC(=O)c1ccccc1)c1ccccc1
inactive: Potency [1] | Potency [2] | Potency [3] | Potency [4]

CSSc1ccoc1C
inactive: Potency [1] | Potency [2] | Potency [3] | Potency [4]

C=CCCCCCCCCCCCCCC
inactive: activity, negative = inhibition [1] 0.819% [at 23.6 µM] | activity change, negative = inhibition [2] 0.291% [at 23.6 µM] | activity change, negative = inhibition [3] 5.43% [at 23.8 µM] | activity change, negative = inhibition [4] -1.13% [at 23.6 µM]

C/C(=N\[Si](C)(C)C)O[Si](C)(C)C
inactive: Potency [1] | Potency [2] | Potency [3] | Potency [4]

Cc1cc(N)c(S(=O)(=O)O)cc1Cl
inactive: Potency [1] | Potency [2] | Potency [3] | Potency [4]

CCC1(C)C(=O)N(Cl)C(=O)N1Cl (stereo not given)
inactive: Potency [1] | Potency [2] | Potency [3] | Potency [4]

CC(C)c1ccc2c(c1)CC[C@H]1[C@](C)(CN)CCC[C@]21C
inactive: Potency [1] | Potency [2] | Potency [3] | Potency [4]

CCC(C)C(=O)OCCc1ccccc1 (stereo not given)
inactive: Potency [1] | Potency [2] | Potency [3] | Potency [4]

CCc1cccc(C)c1N(C(=O)C(=O)O)C(C)COC (stereo not given)
inactive: Potency [1] | Potency [2] | Potency [3] | Potency [4]

CN(C)CCOc1ccccc1Cc1ccccc1
inactive: Potency [1] | Potency [2] | Potency [3] | Potency [4]

O=C1OC[C@H](Cc2cccc(O)c2)[C@H]1Cc1cccc(O)c1
inactive: Potency [1] | Potency [2] | Potency [3] | Potency [4]

NCC1CCCC(CN)C1 (stereo not given)
inactive: Potency [1] | Potency [2] | Potency [3] | Potency [4]

CCOC(=O)CCc1ccccc1
inactive: Potency [1] | Potency [2] | Potency [3] | Potency [4]

CCC(C=O)CC
inactive: Potency [1] | Potency [2] | Potency [3] | Potency [4]

CC(COc1ccccc1)NC(C)C(O)c1ccc(O)cc1 (stereo not given)
inactive: Potency [1] | Potency [2] | Potency [3] | Potency [4]
